Screens deposited in PubChem BioAssay by National Center for Advancing Translational Sciences (NCATS).
L3MBTL1 block – qHTS Assay for the Inhibitors of L3MBTL1. Lethal(3)malignant brain tumor-like protein 1 (Homo sapiens), Q9Y468. AlphaScreen L3MBTL1–H3K9me1 peptide binding. Potency, µM (titrated, usually from 57.1 µM), for inactives: at the highest dose activity, negative = inhibition, usual class: inhibitors. 230,000 tested, 0.66% active; note: potency is the fitted concentration of half-maximal effect; % is set by controls: 0 for no effect and ±100 for the full control effect; nearly all actives have a fitted effect of over 60% in size
Target sequence (Q9Y468 whole entry, looked up): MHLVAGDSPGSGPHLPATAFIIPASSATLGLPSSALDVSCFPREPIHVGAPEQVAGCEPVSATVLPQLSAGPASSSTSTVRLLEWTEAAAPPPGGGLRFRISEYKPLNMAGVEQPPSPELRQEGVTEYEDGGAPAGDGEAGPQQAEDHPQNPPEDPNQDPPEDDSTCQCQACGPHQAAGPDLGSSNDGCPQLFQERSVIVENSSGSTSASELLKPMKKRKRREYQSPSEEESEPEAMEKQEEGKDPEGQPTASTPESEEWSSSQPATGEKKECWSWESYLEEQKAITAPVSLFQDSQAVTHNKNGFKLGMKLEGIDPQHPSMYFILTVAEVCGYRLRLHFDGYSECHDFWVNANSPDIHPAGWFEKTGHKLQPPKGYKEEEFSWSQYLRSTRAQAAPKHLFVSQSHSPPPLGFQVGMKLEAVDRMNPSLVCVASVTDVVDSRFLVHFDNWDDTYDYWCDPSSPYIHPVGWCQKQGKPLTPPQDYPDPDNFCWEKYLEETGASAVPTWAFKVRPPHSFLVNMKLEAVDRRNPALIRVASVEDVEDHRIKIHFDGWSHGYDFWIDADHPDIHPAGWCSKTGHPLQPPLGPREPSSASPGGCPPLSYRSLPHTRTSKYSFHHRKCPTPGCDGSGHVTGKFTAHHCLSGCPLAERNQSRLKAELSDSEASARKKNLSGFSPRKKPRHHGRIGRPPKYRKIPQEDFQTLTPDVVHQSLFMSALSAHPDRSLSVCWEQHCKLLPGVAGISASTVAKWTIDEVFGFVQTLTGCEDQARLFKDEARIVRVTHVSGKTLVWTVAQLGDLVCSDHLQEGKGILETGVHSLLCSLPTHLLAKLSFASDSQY
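Displacement of a biotinylated histone H3(1-15) peptide monomethylated at Lys9 (75 nM) from L3MBTL1 (50 nM) was measured by AlphaScreen after a 30 min room-temperature compound incubation; cefsulodin titration served as intraplate control.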
BAZ2B block – qHTS Assay for Inhibitors of BAZ2B. AlphaScreen BAZ2B-H3K14Ac peptide displacement. Potency, µM (top dose mostly 114 µM), without a hit: at the highest dose activity change, negative = inhibition, hits mostly inhibitors. 360,000 tested, 4.4% active; note: potency is the fitted concentration of half-maximal effect; % is set by controls: 0 for no effect and ±100 for the full control effect; nearly all actives have a fitted effect of over 60% in size
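Multi-concentration screen (max 110 uM) measuring displacement of acetylated histone H3 peptide from BAZ2B by AlphaScreen, using 50 nM protein, 50 nM peptide and 10 ug/mL streptavidin donor plus Ni-chelate acceptor beads.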
G9a inh – qHTS Assay for Inhibitors of Histone Lysine Methyltransferase G9a. Histone-lysine N-methyltransferase EHMT2 (Homo sapiens), Q96KQ7. G9a H3K9 monomethylation, AlphaScreen, 2 h. Potency, µM (top dose mostly 102 µM), without a hit: top-dose activity, negative = inhibition, most hits filed as inhibitors. 350,000 tested, 8.8% active. AID 504332, 2011; note: potency is the fitted concentration of half-maximal effect; % is set by controls: 0 for no effect and ±100 for the full control effect; nearly all actives have a fitted effect of over 75% in size
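Compounds were preincubated with 20 nM G9a for 15 min, after which biotinylated H3K9 peptide (500 nM) and SAM (20 uM) started a 2 h room-temperature reaction. Monomethylated product was quantified by antibody-based AlphaScreen chemiluminescence.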
PI5P4K alpha inh – qHTS for Inhibitors of phosphatidylinositol 5-phosphate 4-kinase (PI5P4K); 330,000 tested, 1.2% active; PI5P4Kalpha enzyme, ADP-Glo luminescence, 60 min; active compounds read low; max response, %; Phosphatidylinositol 5-phosphate 4-kinase type-2 alpha (Homo sapiens), P48426; active = max response of -50% or lower; inconclusive = between -30% and -50%; inactive = -30% or higher; note: value at the top dose of about 77 µM; % is set by controls: 0 for no effect and ±100 for the full control effect
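Luminescence from ADP-Glo served as readout of PI5P4Kalpha activity in a qHTS format. Reaction: enzyme, substrate, compound, ATP at 5 microM final, 60 min at RT.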
HP1b binding inh – HTS for Inhibitors of HP1-beta Chromodomain Interactions with Methylated Histone Tails; Chromobox protein homolog 1 (Homo sapiens), P83916; AlphaScreen HP1-beta / biotin-H3K9me3 peptide binding; Potency, µM (top dose mostly 114 µM), without a hit: at the top dose activity change, negative = inhibition, most hits filed as inhibitors; 390,000 tested, 0.56% active; AID 540317, 2011; note: potency is the fitted concentration of half-maximal effect; nearly all actives have a fitted effect of over 70% in size
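HP1-beta protein (50 nM final) preincubated 30 min at room temperature with biotinylated H3(1-18)K9me3 peptide (50 nM) in PBS pH 7.4, 0.01% Tween-20, then compound added for 30 min. AlphaScreen streptavidin donor/nickel chelate acceptor beads (10 ug/mL final), 30 min dark, luminescence read.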
JMJD2A Tudor – qHTS Assay for Inhibitors of JMJD2A-Tudor Domain | Potency, µM (titrated, usually from 114 µM), for inactives: at the top dose activity change, negative = inhibition, hits mostly inhibitors | AlphaScreen JMJD2A-Tudor / H3K4me3 peptide binding | 390,000 tested, 4.4% active; note: potency is the fitted concentration of half-maximal effect; % is set by controls: 0 for no effect and ±100 for the full control effect; nearly all actives have a fitted effect of over 50% in size
The depositor's hits bear a star; ? = inconclusive; . = not tested or not shown; ! = not active in a repeat; [ ] = remark or other dose. This is a sample that favours compounds with a hit; in the whole collection about 11% have one here. Unless noted, calls come from the whole dose curve; as a rule, active = well fitted inhibition curve with a large enough effect; inconclusive = small, poorly fitted or top-dose-only effect; inactive = no such curve, though single readings can be large or run the other way.

SMILES	L3MBTL1 block	BAZ2B block	G9a inh	PI5P4K alpha inh	HP1b binding inh	JMJD2A Tudor
COc1ccc(S(=O)(=O)Nc2nc3ccccc3nc2Nc2ccc3c(c2)OCO3)cc1	1%	-29%	-6%[59 µM]	.	.	.
CCc1nc(N2CCCC(C)C2)c2oc3ccccc3c2n1 (centres undefined)	71%	57%	?	.	63%	20µM*
CN1/C(=C\C=N\O)C(C)(C)c2ccccc21	-4%	-15%	-1%	5	29%	-6%
COc1ccc2cc(C(c3nnnn3CCc3ccccc3)N3CCCC(C)C3)c(=O)[nH]c2c1 (centres undefined)	-3%	4%	45µM*	.	41%	?
CC1=Nc2ccccc2/C1=C/c1sc(=S)n(-c2cccc(C(=O)O)c2)c1O	-7%	?	25µM*	-55*	?	?
COc1ccc(Oc2ncc3nc(C)c(=O)n(C[C@H]4CCCO4)c3n2)cc1	.	.	8%[0.501 µM]	.	.	.
Nc1nc2ccc(S(=O)(=O)N3CCCCC3)cc2s1	8%	-1%	6.3µM*	-25	7%	-10%
COc1c(F)c(F)cc2c(=O)c(C(=O)O)cn(C3CC3)c12	.	?	6%	2	-1%	28µM*
CCc1ccc(NC(=O)CSc2nc(-c3cccc(OC)c3)nc3c2Cc2c(CO)cnc(C)c2O3)cc1	.	-19%	-22%[59 µM]	.	-15%	-18%
Cc1nn(-c2ccccc2)c(Cl)c1C1C(C#N)=C(N)Oc2n[nH]c(C)c21 (centres undefined)	.	-6%	?	-23	-1%	-22%[11.4 µM]
CCCOc1cccc(C(=O)N(Cc2cc(OC)c(OC)c(OC)c2)C2CCS(=O)(=O)C2)c1 (centres undefined)	.	-10%	3%[59 µM]	.	24%	-10%
Cc1ccc2c(c1)c1c(n2CC(O)Cn2c(C)nc3ccccc32)CCCC1 (centres undefined)	.	9%	-24%	9	7%	?
COc1ccc2c(c1)sc(N)[n+]2Cc1cc(C)cc2cccnc12	0%	-10%	50µM*	-8	2%	-20%
CC(=O)Nc1ccc(-c2nnc3n(CC(C)C)c(=O)c4ccccc4n23)cc1	.	-38%	?	.	6%	?
COc1cc(NC(=O)Nc2cccc(-c3noc(C)n3)c2)cc(OC)c1OC	.	-10%	-2%[59 µM]	.	20%[57 µM]	-33%
CCOC(=O)N1CCN(C(=O)CCn2c(=S)[nH]c3ccsc3c2=O)CC1	.	?	45µM*	-17	26%	?
CCOc1ccc(CNC(=O)C(CC)n2nc(C)n3c(cc4occc43)c2=O)cc1OC (centres undefined)	-9%	-6%	50µM*	-4	31%	-7%
Oc1ccc(/C=N/NC(=S)NCCN2CCOCC2)c(O)c1	22µM*	10µM*	?	7	8%	56µM*
Cc1ccc(-n2cc(CNCCN3CCOC3=O)c(-c3cccc(C)c3)n2)cc1	-3%	?	35µM*	30	24%	-23%
O=C(NCCn1cc(SCc2ccccc2Cl)c2ccccc21)c1cccs1	.	-19%	12%[59 µM]	.	25%	-15%
COc1ccc(OC)c2sc(N(Cc3cccnc3)C(=O)c3ccco3)nc12	.	?	-6%[59 µM]	.	12%	-22%
CCc1ccc(-c2nn(CC(=O)NC3CCCC3)c3c2cnc2ccc(C)cc23)cc1	.	-2%	15%[59 µM]	.	18%	-11%
C=CCNc1nc2ccccc2nc1NS(=O)(=O)c1cccs1	.	?	-41%[2.33 µM]	-7	46%	-7%
S=C(NCCc1ccc(Cl)cc1)NCc1ccco1	-9%	-35%	50µM*	1	-14%	-32%
CC(C)(C)c1ccccc1OCCOCCNCc1ccccc1	0%	79µM*	14µM*	15	?	22µM*
SMILES	L3MBTL1 block	BAZ2B block	G9a inh	PI5P4K alpha inh	HP1b binding inh	JMJD2A Tudor
CCOC(=O)N1CCC(N(CCN(C)C)C(=S)Nc2cc(Cl)cc(Cl)c2)CC1	.	79µM*	?	-1	31%	-6%
Cc1ccc(-c2nc3nc(C)cc(C)n3c2Nc2ccc3c(c2)OCCO3)cc1	.	?	?	.	-18%	?
COc1cccc(CN2CCN(C(=O)c3cc(-c4ccccn4)nc4ccc(Cl)cc34)CC2)c1	-27%	-30%	?	-28	17%	-6%
Fc1ccc(CN2CCC(Cc3ccccc3)CC2)cc1F	6%	?	10µM*	-1	-33%	28µM*
O=C1O[C@H]([C@@H](O)CO)C(O)=C1O	?	1%	13µM*!	-10	47%	-16%
O=C(/C=C/c1ccc(Br)o1)NC(c1ccccc1)c1ccccc1	-10%	-37%	18µM*	-1	?	?
CC(=O)Oc1cc2c3c(c1)/C(=C1/SC(=S)NC1=O)C(=O)N3C(C)(C)C=C2C	-20%	7.9µM*	8.9µM*	-76*	?	11µM*
COC(=O)c1ccc(-n2nnnc2SC)cc1	7%	9%	10µM*	.	-11%	-9%
C/C(=N\NC(=O)c1nnn(-c2nonc2N)c1CN(C)c1ccccc1)c1ccccc1O	.	2.2µM*	21%	28	13%[57 µM]	14µM*
N#Cc1nc(/C=C/c2ccc(F)cc2)oc1N1CCCCC1	.	?	?	.	-19%	24%
CC(=O)C1=C(C)NC(SCC(=O)Nc2nc3ccccc3s2)=C(C#N)C1c1ccc(Cl)cc1 (centres undefined)	-6%	-25%	8.9µM*	-7	10%	-32%
COC(=O)CC1Oc2ccccc2-n2cc(-c3ccc(Cl)cc3)nc21 (centres undefined)	.	-28%	-16%[59 µM]	.	23%	-13%
Cc1nc2c3ccccc3nc(NNC(=O)CCC(=O)O)n2n1	.	-14%	?	.	23%	-7%
CCc1ccc(/C=C2\SC(=S)N(CCCC(=O)Nc3ccccn3)C2=O)cc1	-18%	10µM*	2%[0.501 µM]	-5	?	?
CC1=NN2C(=N)/C(=C\c3cc(C)n(-c4cccc(C)c4)c3C)C(=O)N=C2S1	3%	-2%	-8%	-16	27%	-13%
COc1ccc(C(=O)NCC(c2cccs2)S(=O)(=O)c2ccc(F)c(C)c2)cc1 (centres undefined)	.	2%	1%[59 µM]	.	11%	-2%
